Results filed as inconclusive are left out. Activity calls are given as the source filed them. How the source made its calls: active means hit-call score of the fitted dose curve at least 0.9, where 1 is the maximum; inconclusive means response in the unintended direction; inactive means score below 0.9.
Assay: CCTE_Shafer_MEA_acute_AB: CCTE's Alamar Blue Assay for Cytotoxicity in the Neural Acute Assay, Shafer Lab (AID 2284069);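 further: active compounds lower the viability signal compared with DMSO wells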
Experimental: CCTE_Shafer_MEA_acute assay is conducted using Axion Biosystems 48 well microelectrode array (MEA) plates and Maestro recording system. Each well of the MEA plate contains a grid of 16 microelectrodes embedded in the culture surface. Electrically active cells, such as neurons, can be cultured over the electrodes, and electrical activity in these cells can be recorded extracellularly. The spontaneous firing of neurons is captured from each electrode on a microsecond timescale providing both temporally and spatially precise data. […] The CCTE_Shafer_MEA_acute assay uses primary cultures of rat cortical neurons. As these cultures mature over time, neural networks develop functional activity and form cohesive networks in which electrical activity can be highly coordinated. Baseline 40-minute recordings are made on days post-plating 13 or 15, followed by a secondary 40-minute recording after chemical exposure.CCTE_Shafer_MEA_acute_AB is a component of the CCTE_Shafer_MEA_acute assay. It measures the resazurin reduction using fluorescence.Data from the assay component CCTE_Shafer_MEA_acute_AB was analyzed into 1 assay endpoint. This assay endpoint, CCTE_Shafer_MEA_acute_AB, was analyzed in the positive analysis fitting direction relative to DMSO as the negative control and baseline of activity. Using a type of viability reporter, loss-of-signal activity can be used to understand cell viability.
Metabolic activity was determined using the CellTiter Blue (CTB) assay (Promega Cat. #8081), following the manufacturer's instructions with the following modifications. Following the removal of the 50 uL sample for the LDH assay, 450 uL of media was removed from each well and replaced with 200 uL of fresh media containing a 1:6 dilution of CTB reagent for the determination of metabolic activity. Fluorescence was measured in a Fluorostar Optima fluorimeter using an excitation wavelength of 544 nm and an emission wavelength of 590 nm.

Compound | outcome | AC50
CCCN(CCOc1c(Cl)cc(Cl)cc1Cl)C(=O)n1ccnc1 | inactive | –
Oc1ccc(Cl)cc1Cc1ccccc1 | inactive | –
O=S(=O)(O)C(F)(F)C(F)(F)C(F)(F)C(F)(F)C(F)(F)C(F)(F)C(F)(F)C(F)(F)F | inactive | –
N#Cc1c(Cl)c(Cl)c(Cl)c(C#N)c1Cl | inactive | –
COP(=S)(OC)Oc1ccc(SC)c(C)c1 | inactive | –
Clc1ccccc1-c1nnc(-c2ccccc2Cl)nn1 | inactive | –
CC1(C)C(C=C(Cl)Cl)C1C(=O)OC(C#N)c1ccc(F)c(Oc2ccccc2)c1 (stereo unspecified) | inactive | –
N#CN | inactive | –
O=C(O)CCCOc1ccc(Cl)cc1Cl | inactive | –
CCC(C)Nc1c([N+](=O)[O-])cc(C(C)(C)C)cc1[N+](=O)[O-] (stereo unspecified) | inactive | –
CNC(=O)/C=C(\C)OP(=O)(OC)OC | inactive | –
Oc1cc(Cl)ccc1Oc1ccc(Cl)cc1Cl | inactive | –
CCCN(CCC)c1c([N+](=O)[O-])cc(C(F)(F)F)cc1[N+](=O)[O-] | inactive | –
O=S1OCC2C(CO1)C1(Cl)C(Cl)=C(Cl)C2(Cl)C1(Cl)Cl (stereo unspecified) | inactive | –
O=C1c2ccccc2C(=O)N1SC(Cl)(Cl)Cl | – | 20 µM (active)
CCC(C)(C)C(=O)OC1=C(c2ccc(Cl)cc2Cl)C(=O)OC12CCCCC2 | inactive | –

Reference: PubChem BioAssay (EPA / NIEHS)
